According to PubChem BioAssay AID493162 (ICCB-Longwood Screening Facility, Harvard Medical School, 2011):
Screen size: about 46,000 compounds; about 430 (0.93%) were called active. This is one part of a sample in which actives are shown more often than they occur. Unmarked numbers belong to inactive results. Cut-off read from the data, not from the text of the source: active = normalized absorbance mostly below about 85% (no sharp cut-off); inactive = mostly above about 86%.

Test system: Vaccinia virus DNA polymerase (E9) processive complex
Test: vaccinia E9 polymerase processive synthesis inhibitors, primary screen, biochemical, absorbance (AID 493162)
Details: in vitro processive DNA synthesis, absorbance read-out; active compounds read low; concentration not given here

Structure (SMILES)	normalized absorbance
O=C1CC(c2ccc(Cl)cc2)Sc2nc3ccccc3n21 (stereo unspecified)	100%
CCc1nc2ccccc2n1CC(=O)N(c1ccccc1)C(C)C	99.6%
CC(C)=CCC(O)C1=CC(=O)c2c(O)ccc(O)c2C1=O (stereo unspecified)	81.9% (active)
N#Cc1ccccc1NC(=O)CSc1ccccc1	105%
Cc1ccc(S(=O)(=O)NCc2ccc(C(=O)NC3CCC(C)CC3)cc2)cc1 (stereo unspecified)	99%
O=C(CSc1nc2ccc(N=Cc3cc(Br)ccc3O)cc2s1)Nc1ccccc1	100%
Cc1ccccc1NC1=NC2(CCCCC2)N=C(N)N1	100%
CCOc1ccc2nc(NC(=O)C3CC3)sc2c1	100%
Nc1[nH]c(=S)sc1C(=O)Nc1nccs1	58.3% (active)
O=C(O)CC(c1ccccc1)n1cnnn1 (stereo unspecified)	107%
CC(C)(C)S(=O)(=O)c1cccs1	90.5%
Cc1ccc(C)n1-c1nn(S(C)(=O)=O)c2cccc(F)c12	92.7%
Cc1ccc(S(=O)(=O)N2CCCC(n3cccc3)C2)cc1 (stereo unspecified)	117%
O=C(OCC(=O)N1CCCC1)c1ccc(Oc2ccccc2)cc1	94.5%
O=C(COC(=O)c1n[nH]c2ccccc12)NC(c1ccccc1)c1ccccc1	98.6%
COC(CN(C)C(=O)c1cc2c(Cl)nc3ccc(C)cc3c2s1)OC	80.2%
CCn1c(=NC(=O)C2CC2)sc2cc(Cl)ccc21	71.3%
Fc1ccc(CNCc2ccccn2)cc1	105%
Cc1cc(C)n(-c2nc(-c3cccnc3)nc3ccccc23)n1	85.7%
CCOC(=O)c1c(C)oc2ccc(OC(=O)c3ccco3)cc12	99.5%
O=C1C2CC3CC1CC(C(=O)O)(C3)C2	61.8% (active)
CCOc1cc(/C=C2\SC(=S)N(C(C)C(=O)O)C2=O)ccc1O (stereo unspecified)	99%

Structure (SMILES)	normalized absorbance
CN(C)S(=O)(=O)n1cc(/C=C(\NC(=O)c2ccccc2)C(=O)NCc2ccco2)c2ccccc21	80.2%
CC(NC(=O)Nc1ccc2c(c1)N(C)C(=O)c1ccccc1S2)c1ccccc1 (stereo unspecified)	110%
O=C(O)CSc1ccc2ccccc2c1Br	85.4% (active)
O=C(NCCCN1CCOCC1)c1cc2c(s1)CCC2	82.2%
Cc1ccc(S(=O)(=O)N2CCCC(C(=O)N(C)c3ccccc3)C2)cc1 (stereo unspecified)	101%
CCOC(=O)CSc1nc(N)c2c3c(sc2n1)CCC3	95.7%
O=C(O)CC(c1ccccc1)c1cc(Cl)ccc1O (stereo unspecified)	73.5% (active)
Cc1nc2cc(Cl)ccc2c(=O)n1-c1nc2ccccc2[nH]1	103%
Cc1ccc(-c2nc(C)sc2CC(=O)O)cc1	98.3%
Cc1scc(-c2ccccc2)[n+]1C	97%
CC(=O)Nc1sc(C)nc1-c1ccccc1	99.1%
COc1ccc(-n2nc(C(=O)NCC3CCCO3)c3c4ccccc4n(C)c3c2=O)cc1 (stereo unspecified)	103%
COc1ccc(-c2nc(NCC3CCCO3)c3ccccc3n2)cc1 (stereo unspecified)	66.4% (active)
CCc1ccccc1Nc1cc(C(=O)NCC2COc3ccccc3O2)c2ccccc2n1 (stereo unspecified)	99.1%
CC(c1ccco1)N(C(=O)c1cccnc1Cl)c1ccccn1 (stereo unspecified)	97.4%
COc1ccc(NC(=O)C(C)n2cccc2)cc1 (stereo unspecified)	102%
O=C(O)c1ccc(NC(=O)C23CC4CC(CC(C4)C2)C3)cc1	95.6%
O=C(NCCCN1CCCC1)c1cc(-c2ccncc2)nc2ccccc12	86.5%
COc1ccc(C2CC(=O)n3nc(-c4ccccc4)nc3S2)cc1OC (stereo unspecified)	100%
Cc1cc(C(=O)OCC(=O)N2CCc3ccccc3C2)c(C)o1	103%
FC(F)(F)c1cccc(Oc2cnc3ccccc3n2)c1	95.2%
COc1ccc(Cl)cc1-n1c(SCc2cccc(Cl)c2)nnc1-c1cc2occc2n1C	108%

Structure (SMILES)	normalized absorbance
CCOC(=O)c1c(NC(=O)C(C)Sc2ncccn2)sc2c1CCC2 (stereo unspecified)	91.9%
CC1CCc2sc(NC(=O)Cc3ccccc3)c(C(N)=O)c2C1 (stereo unspecified)	89.9%
CS(=O)(=O)N1CCN=C1SCc1cccnc1	66.5% (active)
CC(=O)N1CCc2c(sc(NC(=O)C(C)C)c2C(N)=O)C1	119%
O=c1c2ccccc2c(-c2ccccc2)nn1Cc1ccccc1	99.7%
Cc1ccc2nc(Cl)c3cc(C(=O)NCCN4CCN(C)CC4)sc3c2c1	22.8% (active)
O=c1[nH]c(-c2ccc(F)cc2)nc2ccccc12	102%
C=CCN(C(=O)c1cccc2c1SCCC2=O)c1ccccc1	113%
CN(C)CCN=c1cc(-c2ccccc2)oc2ccc(Cl)cc12	25.3% (active)
O=C(CCc1nc(-c2ccccc2)no1)N1CCCCC1	94.1%
Cc1nc(N2CC(C)OC(C)C2)c2c3c(sc2n1)CCC3 (stereo unspecified)	100%
Nc1ccc(-c2nc3ccccc3[nH]2)c(N)c1	99.3%
Cn1c(C(=O)NC2CCCC2)cc2oc3ccccc3c21	104%
Cc1cc(-c2cn(/N=C/c3ccc(Cl)cc3Cl)c(N)n2)c(C)s1	97.6%
COc1ccc2nc(C(=O)N3CCN(C)CC3)sc2c1	85.1%
COCc1cc(Cl)nc(-c2ccccc2)n1	103%
COC(=O)c1c(NC(NC(C)=O)(C(F)(F)F)C(F)(F)F)sc2c1CCN(C)C2	99.8%
O=P(O)(CN1CCCCCC1)C1Cc2ccccc2C1	84.6%
O=C(N=C1SC2CS(=O)(=O)CC2N1c1ccccc1)c1ccccc1 (stereo unspecified)	112%
COC(=O)c1ccc(Cn2nc(C)c(Cl)c2C)cc1	92.4%
CCCNS(=O)(=O)c1ccc2c(c1)oc(=O)n2CC(=O)OCC	99.1%
COc1ccc2c(C)cc(-n3nc(C)cc3C)nc2c1	99%
